Among the data in PubChem BioAssay AID1626 (SRMLSC, 2009) are inhibition values, retold here.

The campaign covered roughly 220,000 compounds. About 2,000 (0.91%) were called active. Roughly 2% stayed inconclusive and do not appear here. Not all results are given here. Entries with a potency or affinity are not part of this list. A number with no mark means an inactive call. Cut-off read from the data, not from the text of the source: inconclusive = inhibition above about 80% without an active follow-up result; inactive = below that; test concentration not stated here.

A short description of this assay: M. tuberculosis H37Rv growth inhibitors, H37Rv strain (AID 1626).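 Note: bacteria incubated seven days before Alamar blue readout; 0% = bacteria only wells and 100% = bacteria with antibiotic wells.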 As to conditions: hits give high values, concentration not given here.
For the compound `O=C(Cc1c(O)c2ccccc2[nH]c1=O)NCc1ccc(F)cc1`, the inhibition (usually the drop in the measured response relative to a control, in per cent) was -5.49%.

For `CCn1ccnc1CNC(=O)CC1C(=O)NCCN1CC(c1ccccc1)c1ccccc1` (configuration not stated), the inhibition is 4.83%. With `CCN(Cc1ccccc1)C(=O)COC(=O)Cn1cnc2ccccc21` the figure was 3.35%; with `Clc1ccc(OCCn2ccnc2)c(Br)c1`, 1.12%; with `S=C(NCCCn1ccnc1)Nc1ccc(Cl)cc1Cl`, 5.11%. On to `Clc1ccc(OCCn2ccnc2)c(Cl)c1`, for which the inhibition was -5.05%. On to `OC(Cn1ccnc1)c1ccc(Cl)cc1Cl` (configuration not stated), for which the inhibition is -10.3%. The result for `OCC[C@H]1C[C@H](O)[C@@H](O)[C@@]2(CCCCO2)O1` reads -8.14%; that for `S=C(NCc1ccccc1Cl)Nc1ccccc1Cl`, 9.29%. With `COc1ccccc1-n1cc(C(=O)c2cc(Cl)ccc2O)cc(C#N)c1=O` the figure was 7.62%; with `CC(=O)OC(C(=O)NC1CCCCC1)c1ccc(C)cc1` (configuration not stated), -5.04%.

Take `CCCC(C)C(=O)OCC(=O)Nc1ccc(Br)cc1` (configuration not stated): the inhibition was 10.2%. In the case of `COC(=O)c1ccc(NC(=O)CSCc2ccc(C)cc2)cc1`, the inhibition is 70.8%.

As to `Cc1ccc(NC(=O)CSCc2ccc(F)cc2)cc1`, the inhibition was 76.7%.

With `COc1ccc(-n2c(-c3ccc(Cl)cc3)c[n+]3c2CCCCC3)cc1`, the inhibition is -11.5%. Turning to `O=C(C1CCC(CNc2c(N3CCOCC3)c(=O)c2=O)CC1)N1CCN(c2ccccc2)CC1` (configuration not stated), the inhibition was -8.11%. The result for `COc1ccc(CN2CCc3ccccc3C2)c(OC)c1` reads -5.76%; that for `Cc1ccc(S(=O)(=O)N2CCN=C2c2ccccc2)cc1C`, 0.57%; that for `NC(=O)c1ccc(C(F)(F)F)n(Cc2cccc(Cl)c2)c1=O`, 17.3%.

Turning to `COC(=O)c1ccc(Cn2cc(C(F)(F)F)ccc2=O)cc1`, the inhibition was 2.66%. With `COC(=O)c1cc(Br)c(=O)n(Cc2ccc(C(=O)O)cc2)c1` the figure was -9.26%; with `O=c1c([N+](=O)[O-])cccn1Cc1cccc(Cl)c1`, -8.12%. The result for `CC(C)NC(=O)COC(=O)c1ccc(Oc2ccccc2)cc1` reads -7%; that for `c1ccc(-c2ccc(OCCCNC3CCCC3)cc2)cc1`, 11.4%; that for `O=C1c2oc3ccccc3c(=O)c2C(c2cccc(Br)c2)N1Cc1ccco1` (configuration not stated), 1.43%.

For `Cc1ccc2oc3c(c(=O)c2c1)C(c1cccc(Br)c1)N(Cc1ccco1)C3=O` (configuration not stated), the inhibition was 1.98%. For `CN1CCN(C(=S)c2cn(CCOc3ccccc3)c3ccccc23)CC1`, the inhibition was 13%. In the case of `Cc1cc(N/C=C(\C#N)S(=O)(=O)c2ccccc2Cl)nc(C)n1`, the inhibition was -9.07%. With `COc1cc2c3c(c1)C(C)=CC(C)(C)N3C(=O)C2=O` the figure was -3.11%; with `CC1=CC(C)(C)N2C(=O)C(=Nc3ccc(O)cc3)c3cccc1c32`, 3%; with `CC(=O)N/C(=C\c1cccc([N+](=O)[O-])c1)C(=O)NC1CCCCC1`, -0.9%.

As for `CCN(CC)S(=O)(=O)c1ccc(/C=C/C(=O)O)cc1`, the inhibition was -3.16%.

Take `CS(=O)(=O)N(Cc1ccccc1)c1ccc(C(=O)NCC2CCCO2)cc1` (configuration not stated): the inhibition is -13.4%. Regarding `CCn1c(/C=C/c2cccc([N+](=O)[O-])c2)nc2ccccc2c1=O`, the inhibition was -7.86%. With `CCn1c(/C=C/c2ccccc2[N+](=O)[O-])nc2ccccc2c1=O` the figure was 2.98%. The result for `Cc1ccc(NC(=O)CCNC(=O)c2ccco2)cc1` reads 3.05%; that for `COc1ccc(NCc2nnc(SCC(=O)NNC(=O)c3ccc(C)cc3)n2C)cc1`, -19.4%; that for `COc1ccc(N2CCN(c3oc(COc4ccccc4)nc3C#N)CC2)cc1`, -5.04%. The result for `CCN1CCN(c2oc(COc3ccc(-c4ccccc4)cc3)nc2C#N)CC1` reads 10.7%; that for `O=S(=O)(c1ccc2oc(=S)[nH]c2c1)N1CCCCC1`, -5.83%.

On to `CCC(C)[C@H](NC(=O)NCc1ccc(S(N)(=O)=O)cc1)C(=O)OC` (some centres not stated), for which the inhibition is 6.6%.

With `Cn1cnc2c1c(=O)n(Cc1ccccc1)c(=O)n2C`, the inhibition was -6.11%. As for `c1ccc(-c2cc3c(N4CCN(c5ncccn5)CC4)ncnc3s2)cc1`, the inhibition was -0.33%. With `Oc1ccc(N2CCN(c3ncnc4sc(-c5ccccc5)cc34)CC2)cc1` the figure was 69.8%. Take `CN1CCN(c2ncnc3sc(-c4ccccc4)cc23)CC1`: the inhibition is 0.51%. With `c1ccc(-c2cc3c(N4CCCC4)ncnc3s2)cc1`, the inhibition was 2.65%. Regarding `O=C(NCCN1CCOCC1)N1CCOCC1`, the inhibition is -3.24%. On to `COc1ccc(Cl)cc1NC(=O)c1ccccc1C`, for which the inhibition was 4.11%. Consider `Cc1cc(C)c2nc(SC(C)C#N)cc(C)c2c1` (configuration not stated), for which the inhibition is 9.89%. As for `O=C(CN(Cc1ccco1)C(=O)c1ccccc1)Nc1ccc(Cl)c(Cl)c1`, the inhibition is 0.53%. The result for `O=C(Nc1ccccc1)C12CC3CC(C1)CC(n1cnc([N+](=O)[O-])n1)(C3)C2` reads 3.45%.

For `O=C(Nc1cccc([N+](=O)[O-])c1)C12CC3CC(C1)CC(n1cnc([N+](=O)[O-])n1)(C3)C2`, the inhibition was 3.76%. The result for `O=C1c2ccsc2SCCN1Cc1ccccc1Cl` reads 8.66%; that for `COCCNC(=O)/C(C#N)=C\c1ccc(CNC(=O)C(=O)Nc2ccc(C)c(C)c2)o1`, -19%; that for `CCC(=O)N1CCc2cc(S(=O)(=O)CCC(=O)NCc3ccco3)ccc21`, -7.3%.

Turning to `O=C(c1ccc2ccccc2c1)C1CCCN(C(=O)CCn2cnnn2)C1` (configuration not stated), the inhibition was 3.36%. Regarding `COc1ccc(C(O)c2nccn2C)cc1` (configuration not stated), the inhibition is 4.48%. For `Cn1ccnc1C(O)c1ccccc1` (configuration not stated), the inhibition is 6.73%. The result for `O=C(NN1C(=O)C2C(C1=O)C1C=CC2C12CC2)c1ccc(Cl)cc1` (configuration not stated) reads 7.63%. The result for `Cc1ccc(NS(=O)(=O)c2cccc([N+](=O)[O-])c2)nc1` reads 2.81%; that for `O=C(c1ccco1)N1CCN(c2nnc(-c3ccccc3)c3ccccc23)CC1`, 1.18%. Consider `CC1(C)Cc2c(C#N)c(N3CCN(C(=O)c4ccco4)CC3)nc(Cc3ccccc3)c2CO1`, for which the inhibition is -5.53%. As to `CC(C)C(=O)N1CCN(c2nc(-c3ccccc3)c3c(c2C#N)CCCC3)CC1`, the inhibition was 7.25%. On to `Cc1ccc(-c2nnc(N3CCN(C(=O)CN4CCOCC4)CC3)c3ccccc23)cc1`, for which the inhibition is 0.29%.

In the case of `CCC(=O)N1CCN(c2nc(-c3ccccc3)c3c(c2C#N)CCCC3)CC1`, the inhibition was 6.35%. For the compound `CCc1nc(N2CCN(C(=O)c3ccccc3)CC2)c(C#N)c2c1COC(C)(C)C2`, the inhibition is -3.57%. For the compound `O=C(/C=C/c1ccc(Br)cc1)NCc1cccs1`, the inhibition was 8.29%. The result for `Cc1cc(C)cc(N2C(=O)CSC2c2cccs2)c1` (configuration not stated) reads -1.33%; that for `O=C(O)c1sccc1SCc1ccc(Cl)c(Cl)c1`, -2.78%. The result for `O=C(CNS(=O)(=O)c1cccc(Cl)c1)Nc1ccc(-c2nc3ccccc3s2)cc1` reads 1.91%; that for `O=C1[C@@H]2[C@H](C(=O)N1Cc1cccnc1)[C@H]1C=C[C@@H]2C1`, 4%. Consider `COc1ccc(NC(=O)NCCCN2CCC(Cc3ccccc3)CC2)cc1`, for which the inhibition is -4.94%. In the case of `C#C[C@]1(O)CCC2C3CCC4=Cc5oncc5CC4(C)C3CCC21C` (some centres not stated), the inhibition is 3.82%. In the case of `CCOC(=O)c1sc(N2N=C(C)C(N=Nc3cccc(C)c3)C2=O)nc1C` (configuration not stated), the inhibition was 57.3%. The result for `NCCOc1cnn(-c2ccccc2Cl)c(=O)c1Cl` reads 0.22%; that for `COc1ccc(NC(=O)N2CCCC(c3nc(-c4ccc(C(C)C)cc4)no3)C2)cc1` (configuration not stated), 10.7%; that for `Cn1c(-c2ccc3c(c2)OCO3)cnc1NCc1ccc(Cl)cc1`, -3.22%. For `Cn1c(-c2ccc3c(c2)OCO3)cnc1NCc1ccccc1`, the inhibition was -5.95%. The result for `CC(C)C[C@H](NC(=O)c1nc[nH]c1C(=O)NCc1ccccc1)C(=O)OCc1ccccc1` reads -9.88%; that for `O=S(=O)(c1ccc(-n2cnnn2)cc1)N1CCC(N2CCCCC2)CC1`, 0.43%. The result for `CC(C)CNC(=O)NC(=O)COC(=O)c1cccc(NS(=O)(=O)c2ccc(F)c(F)c2)c1` reads 27.8%; that for `Cc1cc(C)n2c(=S)[nH]nc2n1`, -1.62%; that for `CCCC(=O)NC(C)c1nc2ccccc2n1CC` (configuration not stated), 1.48%. As for `O=C(Nc1ccc(F)c(F)c1)NC1CCCCC1`, the inhibition was -11.3%.

Take `Cc1ccc(NC(=O)C2CCN(C(=O)NC3CCCCC3)CC2)cc1Cl`: the inhibition is 7.5%. `O=C(Nc1ccc(Cl)cc1)NC1CCCCC1`: the inhibition was -3.67%. Take `CC(C)c1ccc(NC(=S)NC2CCCCCC2)cc1`: the inhibition is -13.8%. With `Cc1noc(C)c1S(=O)(=O)N1CCCCC1` the figure was -4.38%; with `CCC(C)(C)C(=O)Nc1ccc(OC)cc1[N+](=O)[O-]`, -0.65%; with `Cc1csc(NC(=O)c2cc3c(s2)CCCCC3)n1`, 16.1%. The result for `CCc1nnc(NC(=O)c2cc3c(s2)CCCCC3)s1` reads -9.6%. On to `Cc1cc(Cl)ccc1NC(=O)C1CCCN1C(=O)c1cccs1` (configuration not stated), for which the inhibition was 0.31%. With `CCN(CC)CCn1c(SCC(=O)NCc2ccccc2)nc2c(sc3ccccc32)c1=O` the figure was 3.01%; with `COc1ccc(Nc2c3c(nc4ccccc24)CCCC3)cc1OC`, 8.23%. In the case of `O=C(CSc1nnc(NC(=O)c2ccccc2C(=O)O)s1)Nc1ccccc1Cl`, the inhibition was -9.06%.

In the case of `CCOc1cc(/C=C/c2cc(C(F)(F)F)[nH]c(=O)n2)ccc1O`, the inhibition was 2.01%.

Turning to `COc1cc(C(=O)N/N=c2/sc3ccccc3n2C)cc(OC)c1OC`, the inhibition is -5.9%.
